Tau ThT inhib: qHTS for Inhibitors of Tau Fibril Formation, Thioflavin T Binding; Potency, µM (titrated, usually from 57.4 µM), for the others: at the highest dose activity, negative = inhibition, most hits filed as inhibitors; actives 2.1% (n = 270,000); AID 1460, 2008; Microtubule-associated protein tau (Homo sapiens), P10636; recombinant tau K18 P301L, heparin-induced fibrillization, ThT fluorescence; also: potency is read from the fitted curve at half-maximal effect; nearly all actives have a fitted effect of over 55% in size
Target sequence (P10636 561-689 P618L limits assumed): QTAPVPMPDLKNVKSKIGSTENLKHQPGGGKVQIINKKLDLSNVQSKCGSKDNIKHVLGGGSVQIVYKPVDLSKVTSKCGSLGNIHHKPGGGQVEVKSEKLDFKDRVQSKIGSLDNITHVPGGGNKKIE
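Heparin-induced (20 uM) aggregation of recombinant human K18 P301L tau, 15 uM unlabeled with 0.24 uM labeled, pH 7 acetate buffer, 6 hr at 37 C with compound. Fibrils quantified by 30 uM ThT fluorescence after 1 hr ambient incubation.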
Tau fibril FP: qHTS for Inhibitors of Tau Fibril Formation, Fluorescence Polarization | K18 P301L tau heparin fibrillization, Alexa594 FP, 6 h | Potency, µM (series often up to 57.7 µM), inactives show at the highest dose activity, negative = inhibition, usual class: inhibitors | actives 0.39% (n = 280,000) | AID 1468, 2008 | Microtubule-associated protein tau (Homo sapiens), P10636; also: potency is read from the fitted curve at half-maximal effect; nearly all actives have a fitted effect of over 55% in size
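Human K18 P301L fragment (15 uM unlabeled plus 0.24 uM Alexa 594-labeled) in 100 mM sodium acetate pH 7 with compound, aggregation induced by 20 uM heparin for 6 hr at 37 C. ThT (30 uM) added for 1 hr, then Alexa 594 FP read.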
KDM4E inh: qHTS Assay for Inhibitors of Human Jumonji Domain Containing 2E (JMJD2E); actives 1.6% (n = 230,000); JMJD2E catalytic domain, FDH-coupled NADH fluorescence (FDH is formaldehyde dehydrogenase); AID 2147, 2009; Potency, µM (highest dose often 57.1 µM), inactives show at the top dose activity change, negative = inhibition, usual class: inhibitors; active = well fitted inhibition curve with a large enough effect, not every such curve was filed as active; inconclusive = small, poorly fitted or top-dose-only effect, or another doubt; inactive = no such curve, though single readings can be large or run the other way;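 also: potency is read from the fitted curve at half-maximal effect; 0% = wells with enzyme and -100% = buffer wells without enzyme; nearly all actives have a fitted effect of over 50% in size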
Target sequence (B2RXH2 1-337 limits assumed): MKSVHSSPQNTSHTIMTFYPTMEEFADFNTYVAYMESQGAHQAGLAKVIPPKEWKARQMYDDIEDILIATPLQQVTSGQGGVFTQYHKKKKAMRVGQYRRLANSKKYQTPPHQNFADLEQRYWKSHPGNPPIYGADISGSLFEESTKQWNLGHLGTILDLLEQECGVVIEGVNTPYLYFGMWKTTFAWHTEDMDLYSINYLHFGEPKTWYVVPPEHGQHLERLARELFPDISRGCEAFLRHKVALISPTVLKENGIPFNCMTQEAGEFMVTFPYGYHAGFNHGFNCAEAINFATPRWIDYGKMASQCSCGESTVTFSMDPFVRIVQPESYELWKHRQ
Sfp inh: qHTS Assay for Inhibitors of Bacillus subtilis Sfp phosphopantetheinyl transferase (PPTase); Biochemical Sfp PPTase activity, qHTS; Potency, µM, for the others: largest response in the series, negative = inhibition, actives largely listed as inhibitors; actives 3.5% (n = 310,000); AID 1490, 2009;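 also: the enzyme is Sfp with the accession as filed and its product quenches rhodamine fluorescence; potency is read from the fitted curve at half-maximal effect; 0% = enzyme reaction without inhibitor and -100% = no enzyme wells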
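Sfp 15 nM + cpd, 15 min RT; start w/ rhodamine-CoA 5 uM, BHQ-2-YbbR 12.5 uM (final); 50 mM Hepes pH 7.6, 10 mM MgCl2, 0.01% NP-40, 0.01% BSA; read 525/598 nm at 0 and 30 min.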
FBPA coupling cs: qHTS Assay for Inhibitors of Fructose-1,6-bisphosphate Aldolase from Giardia Lamblia: Coupling assay counterscreen; actives 0.67% (n = 290,000); coupling enzyme system counterscreen, AmpLite Red fluorescence; activity change, negative = inhibition, % at 58.2 µM, hits read low; in the data active = activity change below about -30%
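Activity here indicates interference with the coupling reaction, not aldolase inhibition. Compounds at 57.5 uM final met coupling enzymes for 10 min at RT; substrate and AmpLite Red detection followed, with a 525/598 nm fluorescence read after 20 min.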
Tau fluor cs: Counterscreen qHTS for Inhibitors of Tau Fibril Formation, Fluorescence Polarization; tau K18 P301L (four-repeat tau fragment) Alexa594 fluorescence, heparin fibrillization; Potency, µM (doses to about 57.7 µM), inactives show at the top dose activity change, negative = decrease; actives 0.93% (n = 280,000); AID 1463, 2008; also: potency is read from the fitted curve at half-maximal effect; nearly all actives have a fitted effect of over 55% in size
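Human K18 P301L tau (15 uM unlabeled plus 0.24 uM Alexa 594-labeled, final) in 100 mM sodium acetate pH 7 was mixed with compound and 20 uM heparin and incubated 6 hr at 37 C.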
An asterisk follows results filed as active; ? = inconclusive; . = not tested or not shown; [ ] = remark or other dose. This is a sample that favours compounds with a hit; in the whole collection about 5.3% have one here. Unless noted, calls follow the shape of the dose curve; as a rule, active = well fitted curve in the direction sought with a large enough effect; inconclusive = small, poorly fitted or top-dose-only effect, or another doubt; inactive = no such curve, though single readings can be large; an effect the other way counts as inactive or inconclusive. Unless noted, % is scaled to controls: 0 for no effect and ±100 for the full control effect.

SMILES | Tau ThT inhib | Tau fibril FP | KDM4E inh | Sfp inh | FBPA coupling cs | Tau fluor cs
Cc1ccc(C)c(S(=O)(=O)Nc2ccc3scnc3c2)c1 | 6% | -3% | 0% | -5% | -45* | -5%
C=CCc1cc(OC)ccc1OCCN1CC(C)OC(C)C1 (stereo not given) | . | . | . | 56µM* | 3 | .
COc1ccc(/C=N/Nc2nc(C)c([N+](=O)[O-])c(N(C)c3ccccc3)n2)cc1OC | ? | 0% | -1% | 0% | 2 | -19%
O=C(Nc1cccc([N+](=O)[O-])c1)Nc1cccs1 | ? | 10% | -10% | -27% | -4 | 20µM*[quencher]
COc1ccccc1NS(=O)(=O)c1cc(NC(=S)NCCN2CCOCC2)ccc1N1CCOCC1 | -16% | -4% | -19% | -106% | -2 | ?
Cc1ccc(C)c(Cn2c(=O)n(CCCCC(=O)NCc3ccc4c(c3)OCO4)c(=O)c3ccccc32)c1 | 4% | -4% | . | . | . | -1%
O=C(O)C(c1ccccc1)N1C(=O)/C(=C\c2ccc(-c3ccccc3Cl)o2)SC1=S (stereo not given) | . | . | . | 50µM* | 2 | .
O=C(CCc1cn(Cc2ccccc2Cl)c2ccccc12)NC1CCCCC1 | -6% | 4% | . | . | . | -12%
Cc1ccc(CNC(=O)c2c(O)nc3ccccn3c2=O)cc1 | 7% | -2% | . | . | . | -9%
Cc1nc(C)c(C(=O)NCc2ccccc2Cl)o1 | -2% | 0% | 4% | 89µM* | -24 | -3%
COc1ccc(N2CCN(CCNC(=O)Nc3ccc(C)c(Cl)c3)CC2)cc1 | . | . | . | 9% | 0 | .
CCCCC(=O)Nc1c(O)c2ccccc2[nH]c1=O | -1% | -6% | -5% | 10% | 3 | 5%
Cc1cccc(CC2CC(=O)N(c3ccc([N+](=O)[O-])cc3)C2=O)c1 (stereo not given) | . | . | . | 9% | 1 | .
CN(C)c1cccc(C(=O)N/N=C/c2ccccc2F)c1 | ? | 5% | 0% | 5% | -2 | -9%
O=C(CSc1nc(Nc2ccccc2)nc(N2CCOCC2)n1)Nc1ccc([N+](=O)[O-])cc1 | ? | ? | 3% | 25% | -4 | 13µM*[quencher]
O=C(O)c1ccccc1Nc1ccccc1C(=O)O | -3% | -5% | 8% | 7% | 1 | 0%
CSCc1ccc(C(=O)N2CCC(CCC(=O)N(C)Cc3ccccc3)CC2)o1 | . | . | . | 50µM* | 1 | .
Cc1ccc(NNC(=O)C(O)(c2cccc(C(F)(F)F)c2)c2cccc(C(F)(F)F)c2)cc1 | -18% | 1% | 5% | 15% | -7 | 13µM*[quencher]
C(=N\Nc1ccc(-n2ccnc2)nn1)/c1ccccc1 | -11% | 1% | -6% | 89µM* | -4 | -9%
O=[N+]([O-])c1cc(/C=N\Nc2nccs2)ccc1O | 13µM* | ? | ? | 14µM* | 0 | 14µM*[quencher]
Cc1cc2c(n1-c1ccc(C(=O)NCc3ccccc3Cl)cc1)CCCC2 | ? | ? | . | . | . | -17%
Cc1noc(C)c1CSc1ccc2ccccc2n1 | -9% | 1% | -10% | 79µM* | 1 | -10%
O=C1C[C@@H](c2ccccc2Cl)N1S(=O)(=O)c1ccccc1[N+](=O)[O-] | . | . | . | 8% | -3 | .
CCOC(=O)c1c(C)[nH]c(C(=O)OC)c1CCC(=O)OC | -2% | -8% | -10% | -4% | -1 | -4%
COc1ccc(Nc2nc(NN)nc(C)c2[N+](=O)[O-])cc1 | 14µM* | -7% | -25% | 2% | -4 | ?
SMILES | Tau ThT inhib | Tau fibril FP | KDM4E inh | Sfp inh | FBPA coupling cs | Tau fluor cs
CN1CCN(C2=C(NS(=O)(=O)c3ccccc3)C(=O)c3ccccc3C2=O)CC1 | . | . | . | -11% | -46* | .
c1ccc(-c2nn3c(Cn4nnc5ccccc54)nnc3s2)nc1 | -18% | 5% | ? | 16µM* | 0 | -4%
O=C(Cc1ccc(Cl)cc1)Nc1cc(S(=O)(=O)N2CCOCC2)ccc1N1CCCC1 | 6% | 0% | -8% | 9% | 1 | -1%
CNC(=O)COc1ccc(Nc2nnc(-c3ccc(C)c(S(=O)(=O)NC(C)(C)C)c3)c3ccccc23)cc1 | ? | 9% | . | . | . | ?
CC(=O)Nc1sc2c(c1C#N)CCCCC2 | 2% | 6% | 4% | -6% | -1 | -8%
COc1ccccc1C(=O)NNC(=S)NC(=O)c1sc2ccccc2c1Cl | 7.1µM* | 11% | 4% | 13% | 5 | -21%

High-throughput results (PubChem)
